Results from PubChem BioAssay (NCATS).
Results filed as inconclusive are left out. The source made the active and inactive calls. Calls follow the shape of the full dose curve; tested in HEK293 reporter line.

Assay: qHTS for Inhibitors of the Functional Ribonucleoprotein Complex (vRNP) of Lassa (LASV) Arenavirus: LASV Primary Screen - GLuc reporter signal (AID 1347082); also: nearly all actives have a fitted effect of over 60% in size
Conditions: LASV minigenome vRNP, Gaussia luciferase reporter; series mostly up to 57.5 µM; activity change, negative = inhibition: at the top concentration
% is scaled to controls: 0 for no effect and ±100 for the full control effect; potency is read from the fitted curve at half-maximal effect.

Compound | activity change, negative = inhibition | Potency
O=C(C=Cc1ccc(/C=C/C(=O)Nc2ccc(C3=NCCN3)cc2)cc1)Nc1ccc(C2=NCCN2)cc1 | 2.1% (inactive) | 
CC1(C)CCC(c2ccc(Cl)cc2)=C(CN2CCN(c3ccc(C(=O)NS(=O)(=O)c4ccc(N[C@H](CCN5CCOCC5)CSc5ccccc5)c(S(=O)(=O)C(F)(F)F)c4)cc3)CC2)C1 | -24.1% (inactive) | 
Cc1[nH]nc2ccc(-c3cncc(OC[C@@H](N)Cc4ccccc4)c3)cc12 |  | 432 nM (active)
CN1C(=O)CC[C@H]1c1cccnc1 |  | inactive
COc1cc2c(cc1OC)C(=O)CC2 | -5.37% (inactive) | 
[O-][n+]1cccc(/C(Cl)=N/OC[C@@H](O)CN2CCCCC2)c1 | -7.35% (inactive) | 
COc1ccc(-c2ccc3c(N4CCOC[C@H]4C)nc(N4CCOC[C@H]4C)nc3n2)cc1CO |  | 9.7 nM (active)
O=C1NS(=O)(=O)c2ccccc21 | -0.183% (inactive) | 
CCC(=O)N1CCN(c2ccc(-n3c(=O)ccc4cnc5ccc(-c6cnc7ccccc7c6)cc5c43)cc2C(F)(F)F)CC1 |  | 38.5 nM (active)
O=C(Nc1cccc(Cl)c1)Nc1ncc(CCNc2ncnc3ccsc23)s1 | -5.39% (inactive) | 
Cc1cc(SCc2sc(-c3ccc(C(F)(F)F)cc3)nc2C)ccc1OCC(=O)O | -0.875% (inactive) | 
NC(=O)c1ccc(I)c([N+](=O)[O-])c1 | 17.9% (inactive) | 
O=C1C(CCC(O)c2ccc(F)cc2)C(c2ccc(O)cc2)N1c1ccc(F)cc1 (stereo unspecified) | -0.52% (inactive) | 
CCN(CC)CCc1nc(-c2ccccc2)no1 | -5.48% (inactive) | 
O=C(O)c1ccc2cc(-c3ccc(O)c(C45CC6CC(CC(C6)C4)C5)c3)ccc2c1 | 4.09% (inactive) | 
O=S(c1cc(Cl)cc(Cl)c1O)c1cc(Cl)cc(Cl)c1O | 1.28% (inactive) | 
